Most compounds without a hit are left out; they make up all but 9.4% or so of the library.
AMA1 RON2 block: disrupts binding of P. falciparum AMA1 to RON2; AlphaScreen AMA1-biotinylated RON2 peptide binding; Potency, µM (series often up to 58.2 µM), usual class: inhibitors; actives 0.2% (n = 360,000); note: nearly all actives have a fitted effect of over 45% in size
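AMA1 (3D7) with his tag at 25 nM final met compounds first, then biotinylated RON2 peptide at 25 nM; detection used donor plus acceptor beads, 10 µg/mL apiece, read by AlphaScreen after 30 min at room temperature.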
SARS PLpro yeast: inhibitors of SARS-CoV papain-like protease in yeast; S. cerevisiae expressing SARS-CoV PLpro, growth rescue; Potency, µM (doses to about 32.9 µM), most hits filed as activators; actives 0.19% (n = 330,000); calls by dose curve; note: nearly all actives have a fitted effect of over 55% in size
Pf growth 48h: P. falciparum growth inhibition at 48 hours (one generation); P. falciparum luciferase growth in erythrocytes, 48 h; Potency, µM (top dose mostly 28.7 µM), usual class: inhibitors; actives 5.9% (n = 310,000)
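Growth was read as firefly luciferase luminescence after a 48 h, 37 C, 5% CO2 exposure of compounds to reporter-bearing P. falciparum cultures (0.1% parasitemia, 2% hematocrit final) in Albumax-supplemented RPMI 1640.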
Pf growth 96h: P. falciparum growth inhibition at 96 hours. P. falciparum luciferase reporter growth, 96 h. Potency, µM (doses to about 28.7 µM), actives largely listed as inhibitors. actives 6.9% (n = 320,000). AID 504834
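P. falciparum expressing integrated firefly luciferase grown in erythrocytes (2% hematocrit, 0.05% parasitemia final) with compounds for 96 hours at 37 C, 5% CO2. Growth inhibition read as loss of luminescence after adding luciferase detection reagent.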
Each line names hits and unclear results; the compound was inactive in the other large screens. Unless noted, calls come from the whole dose curve; as a rule, active = well fitted curve in the direction sought with a large enough effect; inconclusive = small, poorly fitted or top-dose-only effect, or another doubt; inactive = no such curve, though single readings can be large; an effect the other way counts as inactive or inconclusive.

CCN(CC)CCNC(=O)c1ccc(NC(=O)c2ccc(Cl)c(S(=O)(=O)N3CCCCCC3)c2)cc1	Pf growth 48h 1.65µM
COc1ccc(OC)c(C2C(C#N)=C(N)Oc3c2c(C)nn3-c2cccc(Cl)c2)c1 (centres undefined)	Pf growth 96h inconclusive
O=C(CCN1C(=O)C2C3CCC(C3)C2C1=O)OCC(=O)c1ccccc1 (centres undefined)	Pf growth 96h inconclusive
COc1ccccc1NC(=O)C1=C(C)NC(SCC(=O)c2ccc(C)cc2)=C(C#N)C1c1ccco1 (centres undefined)	none (no result: AMA1 RON2 block, Pf growth 48h)
COc1ccc(CCN(Cc2cc3ccc(C)cc3[nH]c2=O)C(C)=O)cc1OC	Pf growth 48h 2.3µM
COc1ccc(C2=Nn3c([n+](C)c4ccccc43)SC2)cc1	Pf growth 48h 0.828µM
COC(=O)c1ccccc1NC(=O)c1c(O)c2cccc3c2n(c1=O)CCC3	none (no result: AMA1 RON2 block, Pf growth 96h)
O=C(Nc1nc(-c2ccccn2)cs1)c1ccccc1-n1cnnn1	Pf growth 48h inconclusive, Pf growth 96h 1.7µM
CCOc1ccc(S(=O)(=O)N2CCCCC2)cc1NC(=O)CCc1ccc(OC)cc1	Pf growth 48h 13.1µM, Pf growth 96h 10.4µM
Cc1ccc(CN2CCN(Cc3ccc(C)s3)CC2CCO)cc1 (centres undefined)	Pf growth 96h inconclusive
COc1ccc(S(=O)(=O)N2CCN(c3nc(-c4cccnc4)nc4ccccc34)CC2)cc1	Pf growth 48h 2.94µM, Pf growth 96h 2.08µM
Cc1cc(C)c(C(=O)/C=C/c2ccco2)c(=O)[nH]1	none
Cn1c(=O)c2c(nc(CN3CCc4ccccc4C3)n2Cc2cccc(Cl)c2)n(C)c1=O	Pf growth 48h 3.3µM, Pf growth 96h 1.9µM
O=C(CSc1nc2ccc(Nc3nc(N4CCOCC4)nc(N4CCOCC4)n3)cc2s1)Nc1ccccc1Cl	Pf growth 48h 12µM, Pf growth 96h 2.6µM
COc1ccc(-c2cc(C)no2)cc1S(=O)(=O)NCc1ccc(OC(C)C)cc1	Pf growth 96h 10µM
O=C1/C(=C\c2ccccc2)SC(=S)N1CCC(=O)N1CCCCC1CCO (centres undefined)	Pf growth 48h inconclusive, Pf growth 96h inconclusive
COC(=O)c1c(CSc2cccc(C)c2)noc1C(=O)NCc1ccco1	Pf growth 48h 2.62µM
CCOc1ccc(CCNC(=O)COC(=O)/C=C/c2ccc(C)o2)cc1OCC	Pf growth 48h 13µM, Pf growth 96h 5.2µM
CCN(CC)CCNC(=O)c1ccc(NC(=O)c2ccc(C(=O)c3ccccc3)cc2)cc1	Pf growth 48h 5.86µM, Pf growth 96h 10.4µM
CN(CC(=O)Nc1ccc(S(=O)(=O)N2CCCC2)cc1)Cc1c(F)cccc1Cl	Pf growth 96h 13µM
COc1ccc(CCNC(=S)NCc2ccc(Cl)c(Cl)c2)cc1OC	Pf growth 48h inconclusive
Cc1cc(Oc2ccc(Cl)cc2)nc(-c2ccccn2)n1	Pf growth 48h inconclusive, Pf growth 96h inconclusive
CC(NC(=O)CC12CC3CC(CC(C3)C1)C2)C(=O)O (centres undefined)	Pf growth 96h 9.3µM
CCOC(=O)N1CCN(C(=O)c2ccc3c(c2)ncn3C2CCCC2)CC1	none
Cc1cc(C(=O)OCC(=O)c2cccc([N+](=O)[O-])c2)c2cccc(C)c2n1	Pf growth 48h inconclusive, Pf growth 96h 0.415µM
COc1ccc(CC(=O)N(Cc2ccccc2)c2ccccc2)cc1S(=O)(=O)N1CCOCC1	Pf growth 48h inconclusive, Pf growth 96h inconclusive
COc1cc2c(C#N)c(N3CCN(c4ccccc4OC)CC3)nc(N)c2c(N)n1	Pf growth 48h 2.1µM, Pf growth 96h 8.3µM
O=C(NC1CCS(=O)(=O)C1)c1ccc(S(=O)(=O)NCC2CCCO2)cc1 (centres undefined)	none
O=C1NC(=O)/C(=C/c2ccccc2Oc2ccc(Cl)cc2)S1	none
CCOC(=O)c1ccc(NC(=O)NCCc2ccccc2OC)cc1	Pf growth 48h inconclusive, Pf growth 96h inconclusive
CC[C@@H](C)C(NC(=O)OC(C)(C)C)c1cn([C@@H](CCCCNC(=O)OC(C)(C)C)C(=O)N2CCN(C(=O)OC(C)(C)C)CC2)nn1 (some centres undefined)	Pf growth 48h inconclusive, Pf growth 96h 4.1µM
CC(Oc1ccc(Cl)cc1)C(=O)Nc1ccc(S(=O)(=O)N2CCOCC2)cc1 (centres undefined)	Pf growth 48h 13µM
COc1cccc(NC(=O)[C@H](C)NC(=O)N2CCn3c2nc2ccccc23)c1	Pf growth 48h inconclusive, Pf growth 96h inconclusive
CCn1nc(C(=O)Nc2cccc3ccccc23)c(Cl)c1Cl	Pf growth 96h inconclusive
OC(CNCc1cccc(Cl)c1)c1ccccc1 (centres undefined)	Pf growth 48h 2.1µM
COC(=O)c1ccc(Nc2cc(C)nc3ccc(C)cc23)cc1	Pf growth 48h inconclusive, Pf growth 96h inconclusive
CS(=O)(=O)c1ccccc1C(=O)N1CCN(S(=O)(=O)c2ccc(C3CCCCC3)cc2)CC1	Pf growth 48h inconclusive, Pf growth 96h inconclusive
COc1ccccc1NC(=O)C1CCN(S(=O)(=O)c2ccc3c(c2)NC(=O)C(C)S3)CC1 (centres undefined)	Pf growth 48h 12µM, Pf growth 96h inconclusive
C=CCNC(=S)NCc1ccccc1OC	Pf growth 48h inconclusive, Pf growth 96h inconclusive
COCCNC(=S)NN=C1CCCCC1	none
CCOc1ccc(NC(=O)CN(C)C(=O)c2ccccc2Cc2ccccc2)cc1OCC	Pf growth 48h 12µM, Pf growth 96h inconclusive
COc1ccc(S(=O)(=O)N(CC(=O)Nc2ccc(S(=O)(=O)N3CCOCC3)cc2)Cc2ccc(F)cc2)cc1	Pf growth 48h 15µM, Pf growth 96h inconclusive
